The panel holds about 83,000 compounds, 20% with a hit somewhere; the sample as a whole holds those more often.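 Cell lines were cultured in 96-well plates, exposed to a single compound concentration, and assessed for percent growth 48 hours later.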 Active and inactive are the calls of the source. Rule for the calls: active = growth percent below 10; inactive = the rest.
Tests used:
Assay in all cases: NCI-60 one-dose screen, 48 h (100 = growth as untreated, 0 = no growth, -100 = all killed)
Settings in all cases: 10 µM unless noted
NCI-H23 lung = test system: NCI-H23 lung
NCI-H226 lung = test system: NCI-H226 lung
NCI-H322M lung = test system: NCI-H322M lung
HOP-62 NSCLC = test system: HOP-62 NSCLC
NCI-H460 lung = test system: NCI-H460 lung
HOP-92 NSCLC = test system: HOP-92 NSCLC
NCI-H522 lung = test system: NCI-H522 lung
A549/ATCC NSCLC = test system: A549/ATCC NSCLC
786-0 renal = test system: 786-0 renal
COLO 205 colon = test system: COLO 205 colon
DU-145 prostate = test system: DU-145 prostate
K-562 leukemia = test system: K-562 leukemia
MALME-3M melanoma = test system: MALME-3M melanoma
MDA-MB-231 breast = test system: MDA-MB-231 breast
RXF 393 renal = test system: RXF 393 renal
SF-268 CNS = test system: SF-268 CNS
SF-295 CNS = test system: SF-295 CNS
SF-539 CNS = test system: SF-539 CNS
UACC-257 melanoma = test system: UACC-257 melanoma
M14 melanoma = test system: M14 melanoma

Measured: growth

CC(=O)c1c(C)nc2ccccc2c1/C=C/c1ccc(F)cc1
inactive: NCI-H23 lung 81.7% | NCI-H226 lung 77.2% | NCI-H322M lung 96.8% | HOP-62 NSCLC 92% | NCI-H460 lung 91.5% | HOP-92 NSCLC 75.6% | NCI-H522 lung 69.2% | A549/ATCC NSCLC 83.8% | 786-0 renal 89.4% | COLO 205 colon 104% | DU-145 prostate 96.1% | K-562 leukemia 60.2% | MALME-3M melanoma 123% | MDA-MB-231 breast 93.8% | RXF 393 renal 92.7% | SF-268 CNS 90.6% | SF-295 CNS 84% | SF-539 CNS 90.4% | UACC-257 melanoma 95.2% | M14 melanoma 107%

COc1c(C(=O)Nc2ccc(C)c(Br)c2)ccc2ccccc12
inactive: NCI-H23 lung 90.6% | NCI-H226 lung 103% | NCI-H322M lung 104% | HOP-62 NSCLC 99.8% | NCI-H460 lung 102% | HOP-92 NSCLC 105% | NCI-H522 lung 85% | A549/ATCC NSCLC 87.9% | 786-0 renal 96.5% | COLO 205 colon 101% | DU-145 prostate 96.8% | K-562 leukemia 41.9% | MALME-3M melanoma 84.4% | MDA-MB-231 breast 104% | RXF 393 renal 81.1% | SF-268 CNS 96.5% | SF-295 CNS 90.6% | SF-539 CNS 92.2% | UACC-257 melanoma 98.3% | M14 melanoma 81.1%

O=C(Nc1cccc2ccccc12)NC1CC1
inactive: NCI-H23 lung 105% | NCI-H226 lung 99.9% | NCI-H322M lung 111% | HOP-62 NSCLC 89.8% | NCI-H460 lung 106% | HOP-92 NSCLC 99% | NCI-H522 lung 136% | A549/ATCC NSCLC 103% | 786-0 renal 101% | COLO 205 colon 107% | DU-145 prostate 141% | K-562 leukemia 107% | MALME-3M melanoma 123% | MDA-MB-231 breast 113% | RXF 393 renal 107% | SF-268 CNS 120% | SF-295 CNS 116% | SF-539 CNS 122% | UACC-257 melanoma 106% | M14 melanoma 103%

O=C(CN1C(=O)S/C(=C\C(Cl)=C\c2ccccc2)C1=O)NCCc1ccc(O)cc1
inactive: NCI-H23 lung 40.2% | NCI-H226 lung 60.1% | NCI-H322M lung 75.2% | HOP-62 NSCLC 43% | NCI-H460 lung 45.7% | HOP-92 NSCLC 15.6% | A549/ATCC NSCLC 48.8% | COLO 205 colon 13.7% | DU-145 prostate 18.2% | K-562 leukemia 10.1% | MALME-3M melanoma 52.1% | MDA-MB-231 breast 30.4% | SF-268 CNS 60.7% | SF-295 CNS 44% | SF-539 CNS 15.6% | UACC-257 melanoma 60.9%
active: NCI-H522 lung -6.49% | 786-0 renal -17.9% | RXF 393 renal -22.7% | M14 melanoma -26.7%

CCN(CC)CCCCCNc1cc(OC(=O)c2ccc(Cl)cc2)cc2cccnc12
inactive: NCI-H23 lung 93.9% | NCI-H226 lung 105% | NCI-H322M lung 106% | HOP-62 NSCLC 95.8% | NCI-H460 lung 110% | HOP-92 NSCLC 38.2% | NCI-H522 lung 24.4% | A549/ATCC NSCLC 95.3% | 786-0 renal 106% | COLO 205 colon 33.9% | DU-145 prostate 114% | K-562 leukemia 75.3% | MALME-3M melanoma 61% | MDA-MB-231 breast 85.8% | RXF 393 renal 98.9% | SF-268 CNS 114% | SF-295 CNS 120% | SF-539 CNS 104% | UACC-257 melanoma 95.9% | M14 melanoma 102%

c1ccc(Cn2cc3c(c2)-c2oncc2CC3)cc1
active: NCI-H460 lung 8.32% | MDA-MB-231 breast 8.74% | RXF 393 renal 0.371% | SF-539 CNS -9.18%
inactive: NCI-H23 lung 46.6% | NCI-H226 lung 53% | NCI-H322M lung 60.4% | HOP-62 NSCLC 21.1% | HOP-92 NSCLC 65.4% | NCI-H522 lung 21.3% | A549/ATCC NSCLC 23.2% | 786-0 renal 37.1% | COLO 205 colon 15.9% | DU-145 prostate 19.6% | K-562 leukemia 13.9% | MALME-3M melanoma 86% | SF-268 CNS 37.2% | SF-295 CNS 20.3% | UACC-257 melanoma 82.8% | M14 melanoma 19.9%

NC(=O)c1cc(I)ccc1NC(=O)/C=C/c1ccccc1
active: NCI-H23 lung 9.27% | HOP-62 NSCLC -35.5% | NCI-H460 lung 1.75% | HOP-92 NSCLC 0.535% | NCI-H522 lung -18.7% | DU-145 prostate -7.97% | K-562 leukemia 1.5% | SF-295 CNS -18.4% | SF-539 CNS -22%
inactive: NCI-H226 lung 56.8% | NCI-H322M lung 33.8% | A549/ATCC NSCLC 33.7% | 786-0 renal 26% | COLO 205 colon 15.3% | MALME-3M melanoma 42.7% | MDA-MB-231 breast 31.6% | RXF 393 renal 19.3% | SF-268 CNS 29.9% | UACC-257 melanoma 69.7% | M14 melanoma 19.2%

COc1ccc(Cc2cnc(NC(=O)c3cc(C)oc3C)s2)cc1
inactive: NCI-H23 lung 59.5% | NCI-H226 lung 70.7% | NCI-H322M lung 51.9% | HOP-62 NSCLC 53% | NCI-H460 lung 16.6% | HOP-92 NSCLC 49.9% | NCI-H522 lung 14.4% | A549/ATCC NSCLC 38.1% | 786-0 renal 43.4% | COLO 205 colon 42.9% | DU-145 prostate 40.7% | K-562 leukemia 11.4% | MALME-3M melanoma 52.5% | MDA-MB-231 breast 63.6% | RXF 393 renal 16.4% | SF-268 CNS 53.3% | SF-295 CNS 39.4% | SF-539 CNS 32.5% | UACC-257 melanoma 57.3% | M14 melanoma 18.9%

O=C(O)c1cn(C2CC2)c2cc(N3CCN(C(=O)N(c4ccccc4)c4nc(-c5ccccc5)cs4)CC3)c(F)cc2c1=O
inactive: DU-145 prostate 15.4% | SF-268 CNS 19% | M14 melanoma 17.7%
active: NCI-H23 lung -3.61% | NCI-H226 lung 4.84% | NCI-H322M lung 2.44% | HOP-62 NSCLC -1.15% | NCI-H460 lung 2.93% | HOP-92 NSCLC -25% | NCI-H522 lung -25% | A549/ATCC NSCLC 9.6% | 786-0 renal 4.01% | COLO 205 colon -20.6% | K-562 leukemia 9.77% | MALME-3M melanoma 2.79% | MDA-MB-231 breast -48% | RXF 393 renal 8.65% | SF-295 CNS -0.773% | SF-539 CNS -7.39% | UACC-257 melanoma 1.71%

O=C(Nc1nc2cc(C(=O)N3CCN(C(c4ccccc4)c4ccccc4)CC3)ccc2o1)c1ccc(NC2CCCCC2)c([N+](=O)[O-])c1
inactive: NCI-H23 lung 69.5% | NCI-H226 lung 65.1% | NCI-H322M lung 59.4% | HOP-62 NSCLC 47.4% | NCI-H460 lung 46.8% | HOP-92 NSCLC 73.3% | NCI-H522 lung 64.2% | A549/ATCC NSCLC 56.1% | 786-0 renal 53.6% | COLO 205 colon 79.7% | DU-145 prostate 61.9% | K-562 leukemia 47% | MALME-3M melanoma 68.7% | MDA-MB-231 breast 75% | RXF 393 renal 74.9% | SF-268 CNS 58.2% | SF-295 CNS 42.1% | SF-539 CNS 59.9% | UACC-257 melanoma 62.2% | M14 melanoma 58.2%

COc1cc2c(cc1OC)C(C)N(S(N)(=O)=O)CC2 (stereo not given)
inactive: NCI-H23 lung 87.1% | NCI-H226 lung 78.8% | NCI-H322M lung 105% | HOP-62 NSCLC 80.2% | NCI-H460 lung 111% | HOP-92 NSCLC 98.6% | NCI-H522 lung 98.4% | A549/ATCC NSCLC 101% | 786-0 renal 89.3% | COLO 205 colon 111% | DU-145 prostate 105% | K-562 leukemia 103% | MALME-3M melanoma 105% | MDA-MB-231 breast 101% | RXF 393 renal 113% | SF-268 CNS 96.2% | SF-295 CNS 104% | SF-539 CNS 97.7% | UACC-257 melanoma 100% | M14 melanoma 91.8%

Oc1c(I)cc(I)cc1CNCc1ccccn1
inactive: NCI-H23 lung 52.4% | NCI-H226 lung 62.5% | NCI-H322M lung 40.1% | HOP-62 NSCLC 28.3% | NCI-H460 lung 19.9% | HOP-92 NSCLC 63.2% | A549/ATCC NSCLC 23.6% | 786-0 renal 36.1% | COLO 205 colon 74.1% | DU-145 prostate 49.9% | K-562 leukemia 20.9% | MALME-3M melanoma 42.5% | MDA-MB-231 breast 38.3% | RXF 393 renal 70.2% | SF-268 CNS 36.8% | SF-295 CNS 25.7% | SF-539 CNS 20.2% | UACC-257 melanoma 15.4%
active: NCI-H522 lung 4.61% | M14 melanoma 8.61%

CC(=O)Oc1ccc(N2C(=O)C(Cl)=C(Nc3cccc(C(F)(F)F)c3)C2=O)cc1
inactive: NCI-H23 lung 100% | NCI-H226 lung 92.1% | NCI-H322M lung 98.6% | HOP-62 NSCLC 96.9% | NCI-H460 lung 102% | HOP-92 NSCLC 99.7% | NCI-H522 lung 86% | A549/ATCC NSCLC 93.9% | 786-0 renal 95.7% | COLO 205 colon 93.4% | DU-145 prostate 101% | K-562 leukemia 90.4% | MALME-3M melanoma 102% | MDA-MB-231 breast 95.3% | RXF 393 renal 87% | SF-268 CNS 94.3% | SF-295 CNS 102% | SF-539 CNS 96.5% | UACC-257 melanoma 97.1% | M14 melanoma 105%

COC(=O)[C@]12CCC(C)(C)C[C@H]1[C@H]1/C(=N/OCCc3nn[nH]n3)C[C@@H]3[C@@]4(C)CC[C@H](OC(C)=O)C(C)(C)[C@@H]4CC[C@@]3(C)[C@]1(C)CC2
inactive: NCI-H23 lung 28.4% | NCI-H226 lung 33.3% | NCI-H322M lung 64.6% | HOP-62 NSCLC 34% | HOP-92 NSCLC 49.9% | NCI-H522 lung 38.3% | A549/ATCC NSCLC 36.8% | 786-0 renal 51.9% | COLO 205 colon 41.4% | DU-145 prostate 53.8% | K-562 leukemia 24.5% | MALME-3M melanoma 40.4% | MDA-MB-231 breast 48.5% | RXF 393 renal 70.1% | SF-268 CNS 45.5% | SF-295 CNS 25% | SF-539 CNS 44.7% | UACC-257 melanoma 16.5% | M14 melanoma 48.4%
active: NCI-H460 lung 9.64%

COCCn1cc(-c2nc(-c3cc4cccnc4[nH]3)cs2)c2cc(OC)ccc21
active: NCI-H23 lung 8.67% | NCI-H460 lung 7.21% | HOP-92 NSCLC 4.04% | K-562 leukemia 6.65% | MDA-MB-231 breast 2.87%
inactive: NCI-H226 lung 28.8% | NCI-H322M lung 21.2% | HOP-62 NSCLC 13.4% | NCI-H522 lung 41.6% | A549/ATCC NSCLC 24.8% | 786-0 renal 28.5% | COLO 205 colon 49.4% | DU-145 prostate 40.9% | MALME-3M melanoma 73.9% | RXF 393 renal 23.2% | SF-268 CNS 44.9% | SF-295 CNS 14.6% | SF-539 CNS 30.8% | UACC-257 melanoma 30.6% | M14 melanoma 37.6%

Reference: PubChem BioAssay (NCI)
